The results in this text go back to PubChem BioAssay AID1159606 (Sanford-Burnham Center for Chemical Genomics, 2016).

Broadly, the inhibition is the drop in the measured response relative to a control, in per cent.

The structures appear in SMILES notation. Among all 360,000 compounds or so, about 7,300 (2%) were called active. For the sample, actives were picked, then their nearest neighbours and some compounds at random. Unmarked numbers belong to inactive results. Cut-off read from the data, not from the text of the source: active = inhibition above about 50%; inactive = the rest.

The nature of the test: blockers of TWEAK-induced Fn14 reporter activity – luciferase reporter cells, uHTS, primary screen (AID 1159606). Particulars: TWEAK-stimulated Fn14 reporter cells, luciferase luminescence, 8 h; at 10 µM; active compounds read high. A general note: A reporter such as luciferase makes a cellular process visible.
As for `Cc1ccccc1OCC(=O)Nc1ccc(N2CCN(C(=O)C(C)C)CC2)c(Cl)c1`, the inhibition was 70.6% (active).

For the compound `Cc1ccccc1NC(=O)NC1(C(=O)N2CCCC2)CCCCC1`, the inhibition is -3.42%.

As to `CCN(CC)S(=O)(=O)c1cccc(C(=O)NCC(=O)OCC(=O)NCc2ccccc2)c1`, the inhibition is 0.62%.

In the case of `CC1Sc2ccc(S(=O)(=O)CCC(=O)NCc3ccccc3Cl)cc2NC1=O` (stereo not drawn), the inhibition is 0.42%.

As to `CCc1cc(C(=O)Nc2nnc(C3CC3)s2)sc1C`, the inhibition was 7.61%.

Turning to `CC(C)C[C@H](CO)Nc1nc(N(C)c2cccc(Cl)c2)c2ncn(C(C)C)c2n1`, the inhibition is -0.23%.

On to `CCCCCCN1C[C@H](O)[C@@H](n2cc(C3CC3)nn2)C[C@@H]1c1ccc(Cl)cc1`, for which the inhibition is -1.73%.

For `CC(C)(O)C1=C[N+](=O)CC=C1`, the inhibition was 13.1%.

As to `COc1ccc(CCN2CC(C(=O)NCCN3CCNC3=O)CCC2=O)cc1` (stereo not drawn), the inhibition was -4.1%.

For the compound `Cc1ccc(C(=O)N/C(=C\c2cccs2)C(=O)NCCc2ccccn2)cc1C`, the inhibition is 5.63%.

As for `Cc1ccc(-c2nnn(CC(=O)N(Cc3ccco3)C(C(=O)NC(C)(C)C)c3ccncc3)n2)o1` (stereo not drawn), the inhibition is -9.3%.

As to `CC(C)C[C@@H](N)c1nnc(SCC(=O)c2ccc(Cl)cc2)o1`, the inhibition was 58.5% (active).

As to `COC(=O)C1=C(C(=O)OC)[C@@H]2N(C)c3ccccc3[C@@]23C[C@@H](C(=O)OC)N(C(C)=O)C3=N1`, the inhibition was -3.56%.

With `CC(=O)c1ccc(OCCCC(=O)Nc2ccc(C)c(S(=O)(=O)N3CCOCC3)c2)cc1`, the inhibition is -0.59%.

`O=S1(=O)CC(N2CCN(CCO)CC2)CN1Cc1cn(Cc2ccc(Cl)cc2)nn1` (stereo not drawn): the inhibition is -0.1%.

Consider `Cc1nnsc1C(=O)NCc1c(F)cccc1Cl`, for which the inhibition is 21.4%.

Regarding `COc1ccccc1OCc1nc2ccccc2s1`, the inhibition is 72.9% (active).

Regarding `CCc1nc2c(OCC(N)=O)cccn2c1N(C)C(=O)c1ccc(OC)cc1`, the inhibition was -0.65%.

As to `Cc1cccc(N2CCN(C(=O)CCS(=O)(=O)c3ccc4c(c3)NC(=O)C(C)S4)CC2)c1C` (stereo not drawn), the inhibition is 50.6% (active).

In the case of `CCNC(=S)Nc1ccc2c(c1)c(=O)n(C)n2Cc1ccc(Cl)cc1`, the inhibition is 10.2%.

Consider `CC(=O)c1ccc(NC(=O)c2ccc3c(Cl)c4c(nc3c2)CCCC4)cc1`, for which the inhibition was 40.1%.

For `CN(C)C1CN(Cc2cn(Cc3ccccc3)nn2)S(=O)(=O)C1` (stereo not drawn), the inhibition is 7.88%.

Turning to `CCOc1cc2[nH]c(=S)n(CCN3CCCCC3C)c(=O)c2cc1OCC` (stereo not drawn), the inhibition was -2.73%.

Turning to `CSc1ncnc2c1ncn2CC(=O)C1CCC2C3CCC4=CC(=O)CCC4(C)C3CCC12C` (stereo not drawn), the inhibition is 105% (active).

Take `CC(C)(C)NC(=O)Cn1cnc2cc([N+](=O)[O-])ccc2c1=O`: the inhibition is 83% (active).

Regarding `Nc1ccccc1SC(C[N+](=O)[O-])c1ccccc1` (stereo not drawn), the inhibition was 61.3% (active).

As for `CC1Cc2[nH][nH]c(=O)c2C(C2CCCC2)O1` (stereo not drawn), the inhibition was -6.62%.

For the compound `CC1CC(=O)Nc2ccccc2N1C(=O)COc1ccc2cc(Br)ccc2c1` (stereo not drawn), the inhibition is -17.9%.

For `COc1cccc(-n2c(=S)[nH]c3c(oc4ccccc43)c2=O)c1`, the inhibition was 22.3%.

Regarding `O=C(CSc1nnc(-c2cnccn2)n1Cc1ccco1)c1ccc(Cl)c(Cl)c1`, the inhibition was -5.31%.

Regarding `COC(=O)C(Cc1c[nH]c2ccccc12)NC(=O)CCNC(=O)c1ccco1` (stereo not drawn), the inhibition is -24.2%.

As to `Cc1ccc(-c2nc(-c3cccnc3)sc2CC(=O)Nc2ccc(C)c(Cl)c2)cc1`, the inhibition was -0.71%.

Regarding `Cc1ccc(-c2cnc(C(O)c3cc(Cl)cc(Cl)c3)[nH]2)cc1` (stereo not drawn), the inhibition was -5.74%.

`CCOC(=O)[C@]12CCCC=C1N(Cc1ccc3c(c1)OCO3)C(=O)[C@H](CC(=O)N1CCN(C(=O)c3ccco3)CC1)C2`: the inhibition is 10.3%.

For `CNS(=O)(=O)c1cccc(C(=O)NCC2CCCCC2)c1`, the inhibition is -15.5%.

On to `Cc1cccc(N2C(=O)c3ccc(C(=O)Nc4cccc(C(=O)O)c4)cc3C2=O)c1`, for which the inhibition is 8.83%.

Consider `COc1ccc(S(=O)(=O)N2C[C@H]3CON(C)[C@H]3C[C@H]2c2cccc(Br)c2)cc1`, for which the inhibition is -6.92%.

In the case of `COc1ccc(-c2ccc(CN3C(CC(C)C)C(=O)N(Cc4cn(CC5CCCCC5)nn4)CCS3(=O)=O)cc2)cc1` (stereo not drawn), the inhibition was 24.8%.

For `COc1ccc(NC(=O)C(Br)C(C)C)cc1` (stereo not drawn), the inhibition is -6.35%.

As for `O=C(N/N=C/c1cc(Br)c(O)c([N+](=O)[O-])c1)C(O)(c1ccccc1)c1ccccc1`, the inhibition was -0.77%.

Regarding `C[C@@H]1C[C@@H]2O[C@H]2/C=C\C=C\C(=O)Cc2c(Cl)c(O)cc(O)c2C(=O)O1`, the inhibition was 90.7% (active).

In the case of `CCN(CC)C(=O)CC1(c2ccccc2OC)CCOC(C(C)C)C1` (stereo not drawn), the inhibition was -4.31%.

Regarding `CCCc1nc2scc(-c3ccc(C)cc3)c2c(=O)n1N`, the inhibition was 17.3%.

Consider `CC(=O)Nc1ccc(NC(=O)C(C)OC(=O)c2ccccc2C(=O)c2ccc(Cl)c([N+](=O)[O-])c2)cc1` (stereo not drawn), for which the inhibition is 95.7% (active).

For the compound `CC(=O)N(Cc1cc(=O)[nH]c2ccccc12)c1ccc(C)cc1C`, the inhibition was 4.2%.

As to `CC1CCN(C(=O)c2ccc(S(=O)(=O)Cc3cc(F)ccc3F)c([N+](=O)[O-])c2)CC1`, the inhibition was 83.4% (active).

`Brc1ccc2ncnc(NCc3cccnc3)c2c1`: the inhibition was 62.2% (active).

On to `CC(C)CCNC(=O)c1ccc2c(Cl)c3c(nc2c1)CCC3`, for which the inhibition was 58.4% (active).

For the compound `CCN(CC)CCn1cnc2c1c(=O)n(CCOC(=O)c1cc(OC)c(OC)c(OC)c1)c(=O)n2C`, the inhibition was -2.5%.

`COc1nc(N(C)C)nc(N2CC(=O)N(CCNS(=O)(=O)c3ccc(C)cc3)C2=N)n1`: the inhibition is -3.28%.

Take `O=C(CN1C(=O)c2ccccc2S1(=O)=O)N1CCc2ccccc21`: the inhibition is 103% (active).

`O=C1CC(NNc2ccccc2)C(=O)N1c1cccc(Cl)c1` (stereo not drawn): the inhibition is 15.1%.

In the case of `CC1(C(=O)NS(=O)(=O)c2ccc3ccccc3c2)CCN1C(=O)C1(c2ccc(Cl)cc2)CCC1` (stereo not drawn), the inhibition was 17.7%.

In the case of `O=C(NCCc1ccccn1)c1ccc(COc2ccccc2)o1`, the inhibition was -2.18%.

With `CC(C)(C)C1C/C(=C/c2ccco2)C(=O)/C(=C/c2ccco2)C1` (stereo not drawn), the inhibition was 9.75%.

In the case of `N#Cc1ccc(-c2ccc(F)cc2)nc1Sc1ccccc1`, the inhibition is -0.84%.

For `CCN(CC)C(=O)c1sc2nc(-c3ccccc3)ccc2c1N`, the inhibition is 69.9% (active).

As for `O=C(CCCN1C(=O)C(c2ccccc2)Oc2cccnc21)Nc1ccccc1Br` (stereo not drawn), the inhibition was -8.78%.

Turning to `Cc1ccc(N2C(=O)CN=C2Nc2nc(C)cc(C)n2)cc1`, the inhibition was 4.62%.

On to `CN(Cc1cccc2ncccc12)C(=O)CC1C(=O)NCCN1Cc1ccc(F)cc1` (stereo not drawn), for which the inhibition was -1.61%.

Turning to `CCOC(=O)C(C)n1nc(-c2ccccc2)c2ccccc2c1=O` (stereo not drawn), the inhibition was 7.15%.

`CN1CCN(S(=O)(=O)c2ccc(N3CCN(S(=O)(=O)c4cccs4)CC3)nc2)CC1`: the inhibition is -14.8%.

Take `Cc1ccc(Cn2nnc3c(=O)[nH]c(C4CCN(S(=O)(=O)/C=C/c5ccccc5)CC4)nc32)cc1`: the inhibition is 50.3% (active).

For `C[C@@H]1CN([C@@H](C)CO)C(=O)c2cc(NS(C)(=O)=O)ccc2O[C@@H](C)CCCCO[C@H]1CN(C)C(=O)Nc1ccc2c(c1)OCO2`, the inhibition is -5.22%.

On to `O=C(NC(=O)c1ccccc1)Nc1ccccc1O`, for which the inhibition is 50.8% (active).

Consider `O=S1(=O)CC(N2CCN(CCO)CC2)CN1Cc1cn(Cc2cccc(Cl)c2)nn1` (stereo not drawn), for which the inhibition was 13.2%.

On to `CC1(C)CC(=O)C2=C(C1)N=C1SCCC(=O)N1C2c1ccc(C(F)(F)F)cc1` (stereo not drawn), for which the inhibition was 1.88%.

As to `COc1cc(-c2nnc(Cn3cc(C(F)(F)F)ccc3=O)o2)cc(OC)c1OC`, the inhibition is -25.3%.

Consider `CCN(CCCNC(=O)c1ccc2c(c1)NC(=O)CN2C)c1cccc(C)c1`, for which the inhibition is 82.5% (active).

As to `Cn1nnnc1SCC(=O)Nc1ccccc1C(=O)NC1CC1`, the inhibition is -4.44%.

Consider `COCCOC(=O)c1c(C)oc2cc(Br)c(OCC(N)=O)cc12`, for which the inhibition was -6.98%.

As for `CCCCCN(C(=O)CCC(=O)OCCOc1ccc(OC)cc1)c1c(N)n(CCCC)c(=O)[nH]c1=O`, the inhibition was -5.75%.

In the case of `CC(C)(C)c1ccc(Oc2ccc(N)cc2)cc1`, the inhibition is 99% (active).

With `C=CCn1nc(C(=O)OCC)cc1-c1sc(NC(=O)c2ccccc2)nc1C`, the inhibition is 32.2%.

For the compound `COc1ccc(NC(=O)CN(C)C(=O)/C=C/c2cn(Cc3ccccc3)nc2-c2cccnc2)cc1`, the inhibition is -11.2%.

Turning to `Cc1cc(C(=O)COC(=O)CCCN2C(=O)c3ccccc3C2=O)c(C)n1C`, the inhibition was 5.35%.

Turning to `FC(F)(F)c1ccccc1Cc1c(-c2ccccc2)nc2c3ccccc3ccn12`, the inhibition is 8.37%.

In the case of `COc1ccccc1/C=C/C(=O)NC1CC2CCC1C2` (stereo not drawn), the inhibition is -13.3%.

For the compound `C=CCn1c(C)cc(C(=O)CN2C(=O)c3ccccc3C2=O)c1C`, the inhibition is 63.3% (active).

For the compound `COc1cccc(-c2cc(NC(C)=O)c3ncc(-c4cccc(C(C)=O)c4)n3c2)c1`, the inhibition is 12.6%.

`CCCCN(C(=O)C1=NN(c2cc(C)ccc2C)C(=O)CC1)c1c(N)n(CCC)c(=O)[nH]c1=O`: the inhibition was 4.67%.

For `Cn1nnc2cc(C(=O)NCCC3=CCCCC3)ccc21`, the inhibition is 51.2% (active).

With `CSc1nc2nc3c(c(=O)n2[nH]1)CCC3`, the inhibition was -0.44%.

With `Cc1ccc(S(=O)(=O)N(C)c2ccc(OCC(=O)OCC(=O)N(CC#N)c3ccccc3)cc2)cc1`, the inhibition was -12%.

On to `O=C(Nc1ccc(S(=O)(=O)N2CCCCCC2)cc1)c1c(F)cccc1F`, for which the inhibition was 2.17%.

`Cc1cc(C(=O)OCC(=O)Nc2ccc(F)c(F)c2)c(C)o1`: the inhibition is -6.41%.

As for `O=C(Nc1ccc(Cl)cn1)c1cnn2cccnc12`, the inhibition was 5.94%.

For the compound `CO/N=C(\N)c1ccc([N+](=O)[O-])cc1`, the inhibition was 0.74%.

Turning to `O=S(=O)(c1ccc(F)cc1)N1CCN=C1SCc1cccc(F)c1`, the inhibition was -11.2%.

With `Cc1cccc(C)c1-n1nnnc1C1(C)CCC(=O)N1CCOc1ccccc1` (stereo not drawn), the inhibition is -0.09%.

For the compound `COCCNC(=O)c1cc2c(Br)ccc(Br)c2nc1N`, the inhibition is 2.81%.

For `Nc1ccccc1-c1nc2ccncc2[nH]1`, the inhibition is -11.5%.

Turning to `COc1cccc2c1C(=O)c1c(O)c3c(c(O)c1C2=O)CC(O)(C(C)=NNC(=O)c1ccc(Cl)c(Cl)c1)CC3OC1CC(N)C(O)C(C)O1` (stereo not drawn), the inhibition was 100% (active).
